LASV entry inh: Lassa virus entry inhibition; Lassa virus pseudotype entry inhibition, cell reporter; AID 540256; 300,000 tested, 1.2% active; Potency, µM (highest dose often 37.9 µM), for the others: at the highest dose activity change, negative = inhibition, actives largely listed as inhibitors; calls by dose curve; tested in HEK293 cells; note: potency is the fitted concentration of half-maximal effect; nearly all actives have a fitted effect of over 50% in size
Marburg entry inh: Marburg virus entry inhibition | 300,000 tested, 1.8% active | Marburg virus pseudotyped entry inhibition, cell reporter | Potency, µM (doses to about 37.8 µM), for inactives: top-dose activity change, negative = inhibition, most hits filed as inhibitors | AID 540276; calls by dose curve; tested in HEK293 cells; note: potency is the fitted concentration of half-maximal effect
FBPA Giardia inh: Giardia lamblia aldolase inhibition; A8B2U2; purified Giardia FBPA; Potency, µM (highest dose often 59.6 µM), without a hit: at the top dose activity, negative = inhibition, hits mostly inhibitors; 290,000 tested, 0.71% active; note: potency is the fitted concentration of half-maximal effect; nearly all actives have a fitted effect of over 55% in size
Target sequence (A8B2U2 whole entry, looked up): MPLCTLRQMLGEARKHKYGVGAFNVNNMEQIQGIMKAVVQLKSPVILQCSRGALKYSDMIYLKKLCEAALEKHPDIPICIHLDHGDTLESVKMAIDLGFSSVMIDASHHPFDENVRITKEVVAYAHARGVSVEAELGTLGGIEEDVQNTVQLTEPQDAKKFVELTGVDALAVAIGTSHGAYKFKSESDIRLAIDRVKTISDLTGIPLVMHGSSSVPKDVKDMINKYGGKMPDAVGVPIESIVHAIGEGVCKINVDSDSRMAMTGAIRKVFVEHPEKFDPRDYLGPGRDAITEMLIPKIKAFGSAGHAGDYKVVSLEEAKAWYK
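40 nM FBPA preincubated 10 min at RT with compound (up to 57.5 uM final), then substrate plus GAPDH/TPI/NAD/arsenate coupling and diaphorase/resazurin added. Fluorescence read after 20 min at RT, 525/598 nm.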
FMDV inh: foot and mouth disease virus antiviral activity | FMDV antiviral cell-based qHTS | Potency, µM (top dose mostly 57.9 µM), for inactives: at the top dose activity change, negative = inhibition, actives largely listed as inhibitors | 410,000 tested, 1.2% active | AID 1159524; calls by dose curve; tested in HEK293T cells; note: read-out not given here; potency is the fitted concentration of half-maximal effect; nearly all actives have a fitted effect of over 45% in size
HCMV antiviral: inhibitors of human cytomegalovirus. HFF cells, HCMV-luciferase reporter, 72 h; stronger effect = lower value. 410,000 tested, 4.5% active. activity change, negative = inhibition, % at 57.5 µM; in the data active = activity change below about -60%; inconclusive = no clear call, values can overlap the other calls; inactive = above about -39%
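Steps: HFFs plated, 16 h 37C; compounds added; HCMV-luciferase added to MOI 1 PFU/cell; 72 h 37C; OneGlo reagent, 5 min room temperature; luminescence read, normalized to controls.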
HCV inhibitor: HCV inhibition. Huh7.5.1 HCVcc-Cre infection, luciferase reporter, 44 h. Potency, µM (series often up to 41.8 µM), for inactives: at the highest dose activity change, negative = inhibition, hits mostly inhibitors. 340,000 tested, 3.4% active; note: potency is the fitted concentration of half-maximal effect
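Reporter virus HCVcc-Cre (~0.5 moi) infects cells exposed to compound; seeding density 1,000 cells/well with 4 h settling beforehand. Luminescence, 15 sec read, taken 44 h post-infection following a 15 min RT substrate incubation.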
* marks the source's active call; other numbers are inactive results; ? = inconclusive; nt = no result given; ! = a repeat was not active; [ ] = remark or other dose. Hits are enriched below; roughly 8.3% of the tested compounds scored in any of these assays. Unless noted, calls come from the whole dose curve; as a rule, active = well fitted curve in the direction sought with a large enough effect; inconclusive = small, poorly fitted or top-dose-only effect, or another doubt; inactive = no such curve, though single readings can be large; an effect the other way counts as inactive or inconclusive. % is set by controls: 0 for no effect and ±100 for the full control effect.

SMILES	LASV entry inh	Marburg entry inh	FBPA Giardia inh	FMDV inh	HCMV antiviral	HCV inhibitor
CC(=O)c1ccc2c(c1)OCO2	-0.6%	12.0%	2.2%	-21.1%	19.1	-13.6%
COc1ccc(CCNC(=O)CCN2C(=O)c3cccc4cccc(c34)C2=O)cc1OC	nt	nt	0.5%	-12.2%	-12.8	9.1%
O=C(Nc1ccccc1Cl)c1ccc([N+](=O)[O-])o1	?	12.6µM*	-3.8%	-11.0%	-100.5*	?
O=C(c1ccc(Oc2ccc([N+](=O)[O-])cc2Cl)cc1)N1CCCC1	-17.1%	-14.0%[46.1 µM]	2.6%	-13.9%	?	-13.9%
O=C(CN1C2=NCCCN2c2ccccc21)c1ccc([N+](=O)[O-])cc1	-13.8%	?	1.3%	-4.5%	-65.9*	11.2µM*
CN1C(=O)/C(=C/c2cccc([N+](=O)[O-])c2)C(=O)N1c1ccccc1	?	12.7%	-10.3%	31.6µM*	-4.3	29.9%
COc1ccc(-n2cc(-c3ccccc3)c3c(N4CC(C)OC(C)C4)ncnc32)cc1 (centres undefined)	?	?	-6.7%	22.4µM*	14.2	?
COc1cc(OC)c(N(C)C(=O)Nc2cn(CC(C)C)c(=O)c3ccccc23)cc1Cl	18.6%[46.1 µM]	nt	nt	33.5%	-20.4	nt
COc1cccc(C2C(C(=O)Nc3ccc(Cl)cc3)=C(C)Nc3c(C(=O)Nc4ccccc4)cnn32)c1OC (centres undefined)	?	?	nt	?	-10.9	nt
CC(C)S(=O)(=O)c1csc(C(=O)Nc2ccc(F)cc2)c1N	?	?	-8.6%	?	72.0	3.16µM*
COc1ccccc1N(CC(=O)N/N=C(\C)c1ccc(F)cc1)S(=O)(=O)c1ccccc1	10.8%	0.1%	nt	-9.1%	-101.3*	-0.4%
COc1ccc(-n2c(=O)c(-c3ccc(F)cc3)nc3cncnc32)cc1	nt	nt	8.8%	2.5%	nt	nt
CCCCN(CC)CCNC(=O)c1ccc2c(Cl)c3c(nc2c1)CCC3	?	?	-0.9%	-11.9%	-34.5	?
O=C(COc1ccc([N+](=O)[O-])cc1)Nc1ccc(N2CCN(C(=O)c3ccco3)CC2)cc1	4.2%[46.1 µM]	5.8%[46.1 µM]	nt	?	?	11.2µM*
CCSc1nnc2c(n1)OC(c1ccc(OC)cc1OC)N(C(C)=O)c1ccccc1-2 (centres undefined)	-26.7%[46.1 µM]	-7.0%[46.1 µM]	nt	6.3%	-63.5*	nt
COc1ccc(COC(=O)c2cc([N+](=O)[O-])ccc2N2CCOCC2)cc1F	?	?	nt	?	-72.5*	31.6µM*
CCCC/C(C)=N/NC(=O)CN(c1ccc(Br)cc1)S(=O)(=O)c1ccccc1	1.6%	6.4%	4.5%	-11.4%	-16.2	11.9%
CCOC(=O)c1c(NC(=O)CCCOc2ccc(C(C)(C)C)cc2)sc2c1CCCC2	19.3%[46.1 µM]	nt	nt	-11.2%	17.4	nt
COc1ccc(N2C(=O)/C(=C/c3ccc(OC)c(OC)c3)C(=O)NC2=S)cc1	nt	nt	?	-16.1%	5.8	14.0%
CN(CCO)c1cc(Sc2nc3ccccc3s2)c2nonc2c1[N+](=O)[O-]	?	?	-18.8%	22.4µM*	-104.1*	11.2µM*
Cc1ccc(C(=O)NCCc2nnc3n2CCN(Cc2cc(C)cc(C)c2)CC3)cc1	nt	nt	nt	-12.4%	nt	nt
O=c1cc(CO)oc(C(Nc2ccccn2)c2ccccc2Cl)c1O (centres undefined)	-14.7%[46.1 µM]	-16.1%[46.1 µM]	-16.2%	-15.9%	6.4	1.9%
CC(C)Cn1c(=O)c2ccccc2n2c(CCC(=O)N3CCN(c4ccccc4)CC3)nnc12	nt	?	nt	-12.9%	3.3	nt
COc1ccccc1/C=C/C=N/N1CCN(c2ccccn2)CC1	-13.9%	-16.8%	-25.9%	?	-64.1*	-13.4%
COc1ccc(Nc2nc(N3CCCC3)nc3ccccc23)c(OC)c1	16.4µM*	?	6.9%	nt	?	3.16µM*
SMILES	LASV entry inh	Marburg entry inh	FBPA Giardia inh	FMDV inh	HCMV antiviral	HCV inhibitor
COc1ccc(/C=N/NC(=O)c2ccc(NC(=O)c3ccccc3Br)cc2)cc1	18.4µM*	-26.1%	6.5%	-9.4%	-91.3*	?
CCOc1ccc(CN(C)C(=O)CCl)cc1	?	11.2µM*	3.0%	25.1µM*	-29.6	?
O=C1CCCC=C1[C@H](O)c1ccc([N+](=O)[O-])cc1	nt	nt	-0.8%[12.9 µM]	nt	nt	nt
CCOc1ccc(-c2cc(C(=O)NCCCn3ccnc3)c3ccccc3n2)cc1	nt	nt	1.5%	6.4%	-10.0	-19.4%
CCCNS(=O)(=O)c1cc(-c2nn3c(C)nnc3c3ccccc23)ccc1C	?	?	nt	118.9%	-19.0	nt
COc1ccc(-c2nc(SCC(=O)N3CCC(C)CC3)n[nH]2)cc1	3.16µM*	nt	nt	-2.7%	14.0	nt
COc1ccc(NC(=O)COc2ccccc2)cc1Cl	20.8%	23.1%	-1.1%	22.1%	-0.2	?
CC(Oc1ccc(F)cc1)C(=O)Nc1cc(-c2ccc(F)c(F)c2)no1 (centres undefined)	-7.7%[46.1 µM]	4.3%[46.1 µM]	nt	-24.9%	-26.9	nt
C=CC1=C2C=C(C3CC3)N(c3ccc(OC)cc3)C=C2C(=O)C(C)(OC(=O)c2ccco2)C1=O (centres undefined)	nt	-21.5%[14.2 µM]	-24.9%[12.9 µM]	nt	nt	nt
COc1ccc(-c2c(C(=O)c3ccc(Br)cc3)[nH]c(N)c2C(=O)NCCc2c[nH]c3ccccc23)cc1OC	nt	nt	nt	nt	66.8	nt
CC(C)Cc1nc2oc3c(NCC4CCCO4)ncnc3c2c2c1CCC2 (centres undefined)	-23.8%	?	-5.8%	?	-12.6	14.1µM*
Cc1ccccc1C(=O)O/N=C/c1c(N2CCOCC2)n(C)c2ccccc12	-16.0%	?	6.5%	?	-98.8*	1µM*
COc1ccc(C(O)(c2ccccc2OC)C(CN2CCOCC2)c2ccccc2)cc1 (centres undefined)	nt	11.2µM*	0.0%	-26.2%	-26.0	?
N#Cc1c(NC(=O)CCn2cnc3ccccc3c2=O)oc(-c2ccccc2)c1-c1ccccc1	?	?	-3.4%	?	25.7	10µM*!
NC(=O)c1c(-c2ccccc2)oc2ccc(O)cc12	-11.6%	1.0%	-5.9%	2.4%	44.3	1.8%
CCCC(=O)NC(c1ccccc1)c1ccc2cccnc2c1O (centres undefined)	?	?	?	-15.9%	-101.6*	2.82µM*
Clc1ccc(C2=Nn3c(nnc3-c3cc(-c4ccccc4)n[nH]3)SC2)cc1	?	?	10.2%	?	40.5	?
CCc1ccc(NC(=O)CSc2ccc(-c3sc(-c4ccccc4)nc3C)nn2)cc1	-17.0%[46.1 µM]	nt	nt	-4.3%	7.8	nt

Compound activity as filed in PubChem BioAssay.
